Sampled rows, rich in hits. Any-hit rate of the full collection: about 1.4%.
NS1 inh – inhibitors of influenza NS1 protein function; hit rate 0.4% among 270,000; Potency, µM (top dose mostly 46.1 µM), for the others: at the top dose activity, positive = more growth; calls by dose curve; note: actives are rising curves; nearly all actives have a fitted effect of over 50% in size
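In this qHTS, NS1 from influenza A is expressed in budding yeast, where it slows growth. Cells are switched from glucose to 2% galactose medium (pH 6.0, -URA), treated with compound, and growth recovery is read at OD600.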
AmpC inh detg – blocks E. coli AmpC beta-lactamase in detergent assay | AmpC hydrolysis of nitrocefin, absorbance 480 nm, 0.01% Triton | Potency, µM (highest dose often 114 µM), for the others: at the top dose activity change, negative = inhibition, actives largely listed as inhibitors | hit rate 0.041% among 370,000;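 note: 0% = no-compound wells and -100% = no-enzyme wells; nearly all actives have a fitted effect of over 25% in size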
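20 mM phosphate pH 7.0 + 0.01% (detergent screen) or 0.0001% Triton X-100; 5.3 nM AmpC reagent; cpd preinc 15 min RT; nitrocefin (800 uM stock) to start; A480 q20 s × 4 min; Activity was normalised to no-enzyme and no-compound control wells.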
SARS PLpro yeast – inhibitors of SARS-CoV papain-like protease in yeast. S. cerevisiae expressing SARS-CoV PLpro, growth rescue. Potency, µM (highest dose often 32.9 µM), without a hit: at the highest dose activity, positive = growth rescue, hits mostly activators. hit rate 0.19% among 330,000. AID 485353; calls by dose curve; note: 0% is about no effect; nearly all actives have a fitted effect of over 55% in size
Giardia FBPA inh-1 – Giardia lamblia aldolase inhibition; A8B2U2; purified Giardia FBPA; Potency, µM (top dose mostly 59.6 µM), without a hit: top-dose activity, negative = inhibition, actives largely listed as inhibitors; hit rate 0.71% among 290,000; AID 2451; note: % is set by controls: 0 for no effect and ±100 for the full control effect; nearly all actives have a fitted effect of over 55% in size
Target sequence (A8B2U2 whole entry, looked up): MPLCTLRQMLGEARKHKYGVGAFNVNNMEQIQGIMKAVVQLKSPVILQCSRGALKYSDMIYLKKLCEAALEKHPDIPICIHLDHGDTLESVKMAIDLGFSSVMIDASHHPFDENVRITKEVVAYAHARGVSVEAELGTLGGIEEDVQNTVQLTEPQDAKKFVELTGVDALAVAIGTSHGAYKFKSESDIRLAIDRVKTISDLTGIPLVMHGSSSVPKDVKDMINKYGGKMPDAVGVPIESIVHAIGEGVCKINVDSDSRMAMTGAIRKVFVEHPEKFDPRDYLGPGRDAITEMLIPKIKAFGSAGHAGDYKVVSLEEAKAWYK
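40 nM FBPA preincubated 10 min at RT with compound (up to 57.5 uM final), then substrate plus GAPDH/TPI/NAD/arsenate coupling and diaphorase/resazurin added. Fluorescence read after 20 min at RT, 525/598 nm.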
AmpC inh no detg – AmpC beta-lactamase inhibition without detergent | P00811 | AmpC nitrocefin hydrolysis, absorbance 480 nm, 0.0001% Triton | Potency, µM (series often up to 57.1 µM), for the others: top-dose activity change, negative = inhibition, most hits filed as inhibitors | AID 485341 | hit rate 0.52% among 330,000;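 note: plate controls were no compound for no effect and no enzyme for full effect; nearly all actives have a fitted effect of over 20% in size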
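20 mM phosphate pH 7.0 + 0.01% (detergent screen) or 0.0001% Triton X-100; 5.3 nM AmpC reagent; cpd preinc 15 min RT; nitrocefin (800 uM stock) to start; A480 q20 s × 4 min; Activity was normalised to no-enzyme and no-compound control wells.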
Giardia growth – blocks growth of Giardia lamblia trophozoites; shares compounds with Giardia FBPA inh-1; Potency, µM (titrated, usually from 57.5 µM), without a hit: at the highest dose activity change, negative = inhibition, actives largely listed as inhibitors; Giardia lamblia trophozoite growth inhibition; hit rate 5% among 1,500; AID 2785;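 note: trophozoites exposed to compound for 48 h at 37 °C; % is set by controls: 0 for no effect and ±100 for the full control effect; nearly all actives have a fitted effect of over 70% in size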
Mammal cell tox – counter-screen for Giardia aldolase inhibitors: mammalian cell toxicity. shares compounds with Giardia FBPA inh-1. mammalian cell viability counter-screen, qHTS. Potency, µM (titrated, usually from 57.5 µM), without a hit: at the highest dose viability change, negative = toxicity, most hits filed as inhibitors. hit rate 4% among 1,500;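 note: Chinese hamster ovary cells used as mammalian cytotoxicity surrogate; viability measured as cellular ATP by luminescence; compound exposure lasted 48 h before reading; % is set by controls: 0 for no effect and ±100 for the full control effect; nearly all actives have a fitted effect of over 60% in size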
Giardia FBPA inh-2 – confirmation of Giardia fructose-bisphosphate aldolase inhibitors; shares compounds with Giardia FBPA inh-1; purified Giardia aldolase enzyme activity, qHTS; Potency, µM (top dose mostly 57.5 µM), for inactives: top-dose activity change, negative = inhibition, usual class: inhibitors; hit rate 5% among 1,500; AID 2787; note: % is set by controls: 0 for no effect and ±100 for the full control effect; nearly all actives have a fitted effect of over 45% in size
Rabbit FBPA inh – selectivity test for Giardia aldolase inhibitors: rabbit aldolase | shares compounds with Giardia FBPA inh-1 | Potency, µM (highest dose often 57.5 µM), for the others: at the highest dose activity, negative = inhibition, hits mostly inhibitors | hit rate 4% among 1,500 | Rabbit muscle FBPA enzyme inhibition, selectivity counter-screen | AID 2794; note: % is set by controls: 0 for no effect and ±100 for the full control effect; nearly all actives have a fitted effect of over 60% in size
Target sequence (P00883 whole entry, looked up): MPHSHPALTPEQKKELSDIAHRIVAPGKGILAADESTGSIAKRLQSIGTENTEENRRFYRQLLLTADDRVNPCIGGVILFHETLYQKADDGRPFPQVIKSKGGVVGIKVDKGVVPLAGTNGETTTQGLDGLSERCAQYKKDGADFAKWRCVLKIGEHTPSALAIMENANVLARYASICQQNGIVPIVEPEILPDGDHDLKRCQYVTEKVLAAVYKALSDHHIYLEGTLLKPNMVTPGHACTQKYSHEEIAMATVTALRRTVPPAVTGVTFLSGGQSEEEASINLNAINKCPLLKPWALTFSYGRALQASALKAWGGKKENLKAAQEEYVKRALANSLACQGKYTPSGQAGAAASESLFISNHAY
GAPDH coupling – counter-screen for Giardia aldolase inhibitors: GAPDH coupling enzyme; shares compounds with Giardia FBPA inh-1; Potency, µM (series often up to 57.5 µM), for the others: at the top dose activity change, negative = inhibition, hits mostly inhibitors; hit rate 6% among 1,500; GAPDH coupling enzyme counterscreen, biochemical, qHTS; note: % is set by controls: 0 for no effect and ±100 for the full control effect; nearly all actives have a fitted effect of over 55% in size
Starred values were filed as active, the others as inactive; ? = inconclusive; . = no result given; [ ] = dose if it differs, or a comment. Unless noted, calls come from the whole dose curve; as a rule, active = well fitted curve in the direction sought with a large enough effect; inconclusive = small, poorly fitted or top-dose-only effect, or another doubt; inactive = no such curve, though single readings can be large; an effect the other way counts as inactive or inconclusive. Potency is the fitted concentration of half-maximal effect.

SMILES	NS1 inh	AmpC inh detg	SARS PLpro yeast	Giardia FBPA inh-1	AmpC inh no detg	Giardia growth	Mammal cell tox	Giardia FBPA inh-2	Rabbit FBPA inh	GAPDH coupling
CCc1ccc2oc(-c3cc(N)ccc3O)nc2c1	?	0%	12%	-2%	?	.	.	.	.	.
O=C(Cc1ccccc1)Nc1nc2ccccc2[nH]1	0%	-5%	6%	-3%	-20%	.	.	.	.	.
O=C(Nc1ccc2c(c1)OCO2)[C@@H]1[C@@H]2C(=O)N(C3CCCCC3)C(=O)[C@@H]2C2c3ccccc3C=CN21 (stereo not given in full)	15%	-1%	1%	?	?	.	.	.	.	.
COc1ccc(NC(=O)CC(C)=O)c(OC)c1	5%	-1%	-1%	-2%	13%	.	.	.	.	.
c1ccc(-c2nc(-c3ccncc3)n[nH]2)nc1	-3%	-6%	-2%	3.5µM*	-8%	-20%[38.3 µM]	-13%	-20%	-9%	-10%
O=C(NC(=S)Nc1ccc2oc(=O)ccc2c1)c1cccc(Cl)c1	2%	-8%	-16%	10µM*	-6%	20µM*	11%	-1%	11%	6%
COc1ccc(Br)cc1CNc1ccccc1	-11%	-3%	14%	28µM*	-28%	?	-2%	-5%	-6%	0%
CCN(CC)c1ccc(/C=C2\NC(=O)NC2=O)cc1	-4%	-5%	6%	-9%	-17%	.	.	.	.	.
Cc1nccn1CCOc1ccc(Cl)cc1	-12%	?	1%	25µM*	-2%	-16%[10.4 µM]	11%	0%	2%	8%
CCN(CC)c1ccc(C=C2C(=O)NC(=S)NC2=O)cc1	1%	7%	2%	14µM*	-21%	14µM*	0%	-10%	-1%	5%
Cc1ccc(NC(=O)Nc2cccnc2)cc1Cl	-9%	-11%	-2%	6%	-17%	.	.	.	.	.
Cn1c(=O)c2c([nH]c(=S)n2CCCc2ccccc2)n(C)c1=O	26%	-16%	2%	10µM*	24%	-20%[10.4 µM]	4%	6%	-17%	16%
COC(=O)c1ccc(CC(=O)c2c(C)cc(O)cc2O)o1	3%	?	-1%	16µM*	-53%	-16%	6%	16µM*	40µM*	?
CCc1nnc(N/N=C/c2ccccc2Cl)n1N	-73%	-18%	-14%	18µM*	-17%	?	3%	-26%	-15%	-19%
Cc1ccccc1/C=N/Nc1nc2ccccc2c(=O)n1O	-9%	-2%	9%	18µM*	-21%	?	-6%	-22%	-14%	-15%
Cc1ccc(NC(=O)CN2CCN(C)CC2)cc1Br	3%	?	2%	16µM*	-30%	?	2%	0%	3%	5%
CSCCC(=O)Nc1nc(-c2ccccn2)cs1	.	6%	7%	16µM*	-15%	14µM*	-21%	-4%	-4%	-3%
CCNC(=S)N/N=C(\C)c1ccco1	.	-5%	8%	18µM*	-12%	6%	-3%	7%	5%	6%
COC(=O)c1c(NC(=O)CN2CCN(Cc3ccc4c(c3)OCO4)CC2)sc(C)c1C	-54%	-20%	-1%	-7%	164%	.	.	.	.	.
Cc1[nH]c(=S)[nH]c(=O)c1CCC1OCCO1	9%	2%	3%	7.1µM*	-9%	7%[38.3 µM]	-2%	7%	9%	-11%
CCSS(=O)(=O)c1cccc2cccnc12	-96%	-2%	-4%	16µM*	-16%	-18%[10.4 µM]	-4%	-10%	?	?
NC(=S)N/N=C/c1ncc(C(F)(F)F)cc1Cl	-39%	-19%	9%	6.3µM*	-14%	3%[10.4 µM]	?	-18%	4%	?
CCOc1ccc(C(CC(=O)O)NC(=O)C2c3ccccc3Oc3ccccc32)cc1 (stereo not given)	13%	-3%	-3%	19%	-26%	.	.	.	.	.
Cn1c(=O)c2c(ncn2CC(=O)N/N=C/C=C/c2ccccc2)n(C)c1=O	-10%	3%	10%	0%	7%	.	.	.	.	.
COc1ccc(CN2CCN(Cc3ccc(C)cc3)CC2)c(OC)c1	2%	-3%	0%	14µM*	2%	19%	1%	3%	1%	-2%
SMILES	NS1 inh	AmpC inh detg	SARS PLpro yeast	Giardia FBPA inh-1	AmpC inh no detg	Giardia growth	Mammal cell tox	Giardia FBPA inh-2	Rabbit FBPA inh	GAPDH coupling
O=C(COC(=O)c1ccc(Cl)nc1)Nc1ccc(S(=O)(=O)N2CCCC2)cc1	-8%	-18%	-35%	6%	-28%	.	.	.	.	.
CCCn1nnc(NC(=S)NC(=O)c2cccs2)n1	-2%	-6%	-6%	5µM*	-6%	?	-2%	8%	5%	13%
Cc1cc(C(F)(F)F)c2c(n1)sc1c(O)cc(=O)[nH]c12	29%	0%	13%	1%	-19%	.	.	.	.	.
COc1ccc(CNC(=O)Nc2ccc3c(c2)N(C)C(=O)c2ccccc2S3)cc1OC	.	10%	.	.	.	.	.	.	.	.
CCCCN(CC)Cc1ccc(CNC(=S)Nc2c(C)cc(C)cc2C)o1	.	-7%	1%	13µM*	16%	26%	-14%	-10%	2%	5%
Cn1c(=O)[nH]c(=O)c2c1[nH]c(=S)n2CCCc1ccccc1	-3%	?	-2%	3.5µM*	-16%	-10%[38.3 µM]	-3%	-12%	35µM*	-1%
C=CCSc1nnc2c(n1)OC(c1ccccn1)N(C(C)=O)c1ccccc1-2 (stereo not given)	-2%	?	5%	1%	-14%	.	.	.	.	.
C[C@]12CC[C@@H]3c4cc(O)c(O)cc4CC[C@H]3[C@@H]1CC[C@@H]2O	22%	-1%	2%	16µM*	-46%	7%	-15%	4µM*	?	-29%
Clc1ccc(C2NCCc3[nH]cnc32)cc1 (stereo not given)	8%	-3%	0%	4%	2%	.	.	.	.	.
